Source: PubChem BioAssay
mHTT-CaM PPI inh: mHTT-calmodulin interaction abrogation | AlphaScreen His-mHTT/GST-CaM binding, luminescence | inhibition, % at 15 µM | actives 3.6% (n = 190,000) | AID 1671202;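 further: 0% = both proteins with DMSO and 100% = one protein alone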
Pf apPOL block: Pf-apPOL DNA polymerase inhibition. Recombinant Pf-apPOL, molecular beacon fluorescence, 1.5 h. inhibition, % at 10 µM. actives 0.25% (n = 210,000). AID 1794808
Active calls of the source: *; i = inactive; x = not tested or not shown; ! = a repeat was not active. Only some compounds are listed: those with a hit (about 3.5% of all), similar ones and a draw of the others. No stated cut-off is given here; in the data, active means inhibition above about 50%; inactive means the rest.

SMILES	mHTT-CaM PPI inh	Pf apPOL block
O=C(NCc1ccccc1F)C1CCCN(c2ccncc2)C1 (stereo unspecified)	-5	-4
CCOc1ccccc1NC(=O)c1c(NCc2cccn2C)sc2c1CCC2	21	-15
Cc1ccc(-c2nc(C3CCN(S(=O)(=O)c4cccc(Cl)c4C)CC3)no2)cc1	-8	-6
C#CCOc1c(Cl)cc(/C=C2\C(=O)ON=C2C)cc1OCC	22	-1
Cc1nc(C)c(-c2nnc(NC(=O)CCOc3ccccc3)o2)s1	64*	-3
CC(C)n1c(CC2CCN(C(=O)c3cc(-c4ccccc4)n[nH]3)C2)nc2cccnc21 (stereo unspecified)	59*	5
O=c1nc(/C=C/c2ccc(-c3cccc(Cl)c3)o2)cc(C(F)(F)F)[nH]1	91*	-6
Cc1nc(C(=O)NCCc2ccc(Cl)cc2)c(C)n1C1CCN(S(C)(=O)=O)CC1	61*	1
COc1cc(NC(=O)c2ccc(OC)c([N+](=O)[O-])c2)c(C(=O)O)cc1OC	7	-3
COc1ccc(C(=O)NCc2ccco2)cc1OC	x	-12
COc1ccc(-c2c(Cc3ccccc3)[nH]n3c(=O)cc(-c4ccc([N+](=O)[O-])cc4)nc23)cc1	9	-1
Cc1cc(NC(=O)c2cccc([N+](=O)[O-])c2)no1	-6	-3
CC(=O)NCc1csc(C2CCCN(S(=O)(=O)c3cccc(F)c3)C2)n1 (stereo unspecified)	-2	-5
COc1ccc(NC(=O)/C(=C\c2ccc3c(c2)OCO3)NC(=O)c2ccc(OC)cc2)cc1	7	-3
COc1ccc2c(c1)C1(NC(=O)c3ccccc3N1)C(=O)N2 (stereo unspecified)	15	-7
CN1c2cc(C(=O)N3CCN(c4cccc(Cl)c4)CC3)ccc2C(=O)N2CCCCC21 (stereo unspecified)	97*	3
COc1cccc(C(NC(=O)c2ccccc2)c2ccc3cccnc3c2O)c1 (stereo unspecified)	100*	0
COc1cc(C(c2cc3c(cc2O)OCO3)N2CCOCC2)cc(OC)c1OC (stereo unspecified)	26	x
Cc1oc(C2CCN(C(=O)CC3CCCCC3)CC2)nc1C(=O)N1CCCCC1	18	0
COc1ccc(/C=C2/SC(=Nc3cccc(C)c3)NC2=O)cc1	15	5
COc1ccc(NC(NC(=O)c2ccc(Cl)cc2)C(Cl)(Cl)Cl)cc1 (stereo unspecified)	57*	-8
O=C(Nc1ccccc1C(=O)Nc1ccccc1C(=O)O)c1ccccc1	80*	-21
N#Cc1c(-c2ccccc2)nc(NN=Cc2cccs2)[nH]c1=O	x	-7
CC(=O)Nc1ccc(S(=O)(=O)Nc2ccc3c(c2)OC(C)(C)O3)cc1	4	-1
Cc1ccnc(NC(c2cc(C)ccc2O)c2ccc3cccnc3c2O)c1 (stereo unspecified)	99*	-7
SMILES	mHTT-CaM PPI inh	Pf apPOL block
CCN(CC)C(=O)C1CCCN(c2ccc([N+](=O)[O-])cc2C=O)C1 (stereo unspecified)	70*	0
c1ccc(-c2noc(-c3cc(N4CCOCC4)nc4ccccc34)n2)cc1	-16	-4
Cn1c(=O)oc2cc(-c3noc(-c4ccc(C(F)(F)F)cc4)n3)ccc21	-13	0
O=C(NCCCc1ccccc1)c1ccc2c(c1)NC(=O)C1CCCCN21 (stereo unspecified)	-2	-4
CCc1ccc(NC(=O)c2cc3c(CO)cnc(C)c3oc2=Nc2ccc3c(c2)OCO3)cc1	2	11
Cc1ccc(S(=O)(=O)N(Cc2ccccc2)c2ccccc2C(=O)NCC(C)C)cc1	18	-4
CCSC1=C(C#N)C2(CCCC2)C(C#N)=C(N)N1	2	2
CC(=O)C1=C(C)NC(SCC(=O)c2ccc(Cl)cc2)=C(C#N)C1c1sccc1C (stereo unspecified)	-44	4
O=C(O)c1ccc(CN2CCOCC2)cc1	-2	-3
N#Cc1ccc(C(=O)N2CCN(c3nc(CN4CCCCC4)cs3)CC2)cc1	1	-10
Cc1cc(C(=O)Nc2ccc(Cl)cc2)nc2ccnn12	-15	0
COc1cc([N+](=O)[O-])cc2c1OC1(C=C2)N(C)c2ccccc2C1(C)C (stereo unspecified)	71*	-14
Oc1ccc2ccccc2c1N=Nc1ccccc1	84*	x
O=C(O)CCC(=O)Nc1nc2n(n1)C(c1ccccc1)C=C(c1ccc(Cl)cc1)N2 (stereo unspecified)	31	2
O=C(Nc1ccc(C(F)(F)F)cc1[N+](=O)[O-])O[C@H]1[C@H](Cc2ccccc2)NS(=O)(=O)[C@H]2C[C@@H]3C=C[C@]12O3	65*	-5
COc1ccc(-c2oc(NC(=O)C(F)(F)F)c(C#N)c2-c2ccc(OC)cc2)cc1	63*	0
Cc1cccc(NC(c2ccncc2)c2ccc3cccnc3c2O)n1 (stereo unspecified)	100*	2
CCOc1cc(C=C2C(=O)c3ccccc3C2=O)cc(Br)c1O	66*	-4
CC1=NN(C(=O)C(C)C)C(O)(c2ccc(Br)cc2)C1 (stereo unspecified)	21	-1
Cc1sc(NC(=O)c2ccccc2)c(C(Nc2ccccn2)c2cccs2)c1C (stereo unspecified)	-9	0
O=C1CC(c2ccccc2)CC2=C1C(c1ccc(Cl)c([N+](=O)[O-])c1)Nc1ccccc1N2 (stereo unspecified)	84*	2
CCCCC(=O)Nc1n[nH]c(C)c1-c1ccc(OC)cc1	-1	-2
COc1cccc(C2CC(c3ccc(C)cc3)=NC3(CCN(C(C)=O)CC3)N2)c1O (stereo unspecified)	28	-4
CCC(=O)Nc1ccccc1Oc1c(F)c(F)c(Oc2ccccc2NC(=O)CC)c(F)c1F	0	-2
O=C(Nc1ccc(Cl)cc1C(F)(F)F)C1CC(=O)N(c2ccccc2)C1 (stereo unspecified)	-4	-10
SMILES	mHTT-CaM PPI inh	Pf apPOL block
CC=CC(=O)Oc1cc(C)[nH]c(=O)c1[N+](=O)[O-]	21	4
Cc1nc(NCCNC(=O)c2cccs2)cc(N2CCOCC2)n1	-4	-3
COc1ccc(/C=C2/N=C(c3c(-c4ccccc4)noc3C)OC2=O)c(OC)c1OC	10	1
Cc1nc(C)c2c(n1)N(Cc1ccc(F)cc1F)C(=O)CC2	-16	21
O=C1c2cc(N3CCC4(CC3)OCCO4)c([N+](=O)[O-])cc2C(=O)N1c1cccc2c1CCCC2	15	-5
CC(=O)c1ccc(N=Cc2cc(Br)cc(Cl)c2O)cc1	5	46
Cc1cccc(CN2CCc3nc(N4CCN(c5ncccn5)CC4)ncc3C2)c1	100*	1
O=C(Sc1n[nH]c(=O)[nH]c1=O)c1ccc(Cl)cc1	37	-4
Cc1cccc(NC(=O)Cn2c(C)nc(C)c(C)c2=O)c1C	-7	-3
Cc1ccccc1CNC(=O)c1cc2n(n1)CCCN(Cc1ccc(Cl)cc1)C2=O	52*	-4
Cn1c(N2CCCC(C(=O)NCCC3=CCCCC3)C2)cc(=O)n(C)c1=O (stereo unspecified)	11	0
CCS(=O)(=O)N1CCN(c2ccc([N+](=O)[O-])c(NC3CC3)c2)CC1	0	-8
CCOc1ccc(-n2c(SCC(=O)N(CC)Cc3ccccc3)nc3n[nH]c(C)c3c2=N)cc1	36	-1
OC(COCC12CC3CC(CC(C3)C1)C2)CN1CCN(c2ccccc2)CC1 (stereo unspecified)	57*	1
COC(=O)Nc1ccc(S(=O)(=O)N2CCCC(C(=O)Nc3cccc(OC)c3)C2)cc1 (stereo unspecified)	10	0
CC(C)C(=O)Nc1cnc(-c2cccc(Cl)c2)nc1	-6	-1
O=C(Nc1c2c(nn1-c1ccccc1)CSC2)c1cccs1	32	7
CC(=O)c1c(C(C)=O)c(C)n(Cc2ccc(Cl)cc2)c1C	53*	-11
CC1CCCN(c2cc(NCCCC(=O)O)c3c4c(onc24)-c2ccccc2C3=O)C1 (stereo unspecified)	77*	0
O=C(O)c1cc(Cl)ccc1-c1ccc(/C=C/c2cc(C(F)(F)F)[nH]c(=O)n2)o1	13	-1
Cc1ccc(NCCC(=O)c2cccc([N+](=O)[O-])c2)cc1	27	-5
Cc1cc2c(cc1C)NC(CC(=O)Nc1ccccc1OC(F)F)C(=O)N2 (stereo unspecified)	50*!	5
Cc1nn(Cc2ccc(Cl)c(Cl)c2)c(C)c1NC(=O)c1noc2c1CCCC2	100*	-4
Fc1ccccc1C1C2=C(Nc3ncnn31)c1cc(Cl)ccc1OC2c1ccncc1 (stereo unspecified)	21	1
